Test results from PubChem BioAssay (NCI).
The panel holds about 83,000 compounds, 20% with a hit somewhere; the sample as a whole holds those more often.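 Cells were grown in 96-well plates and exposed to the test compound at a single concentration for 48 hours; results are reported as percent growth, with values below 10 considered active.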 A number with no mark means an inactive call. Active and inactive are the calls of the source.

Columns and labels:
Test in all cases: NCI-60 one-dose screen, 48 h (100 = growth as untreated, 0 = no growth, -100 = all killed)
Details in all cases: 10 µM unless noted
[1] = tested on: T-47D breast
[2] = tested on: BT-549 breast
[3] = tested on: MDA-MB-435 melanoma
[4] = tested on: SW-620 colon
[5] = tested on: MCF7 breast
[6] = tested on: HCT-116 colon
[7] = tested on: HCC-2998 colon
[8] = tested on: KM12 colon

Compound	growth [1]	growth [2]	growth [3]	growth [4]	growth [5]	growth [6]	growth [7]	growth [8]
CCOC(=O)c1cnc2c(cnn2CC)c1NN=C(C)C	87.7%	91%	108%	104%	88.7%	86.5%	94.9%	96.5%
NC(=O)c1cccc(-c2cc(C(N)=O)ccc2Cl)c1	33.9%	57.9%	-27.6% (active)	21.1%	23.5%	25.4%	57.7%	30.8%
NC(=S)N/N=C(/c1ccccc1)c1ccccc1N	43.7%	104%	90.4%	79.2%	39.7%	3.36% (active)	113%	98.9%
CC(C)(C)CC(C)(C)Nc1c(-c2ccc(C(F)(F)F)cc2)nc2cnccn12	74.4%	76%	98.8%	102%	66.5%	-5.73% (active)	92.1%	83.8%
Cc1nccc2c3ccc(OCc4cn(-c5ccc(Cl)cc5)nn4)cc3n(CCCc3ccccc3)c12	74.7%	31.8%	27.8%	12.9%	20.2%	31.7%	70.9%	35.2%
COc1cc(/C=N/NC(=O)c2ccccc2Nc2cccc(C(F)(F)F)c2)ccc1O	55.6%	102%	81.4%	101%	83.9%	67.2%	91.4%	79.5%
CC(=O)N1c2ccccc2NC2=C(C(=O)N(C)C2(C)C)C1C (stereo not drawn)	28.7%	69.5%	-67.8% (active)	24.2%	16.4%	24.9%	60.8%	19.8%
Nc1nc(SN=Nc2ccc(S(N)(=O)=O)cc2)c2[nH]cnc2n1	23.8%	36%	7.71% (active)	19.2%	7.59% (active)	12.3%	5.53% (active)	5.31% (active)
COc1nc(N)nc(-n2c(-c3ccc(C)cc3)nc3ccccc32)c1NCc1ccc(C)cc1	79%	101%	102%	98.1%	91.8%	84.5%	103%	89.6%
COc1ccc(C(=O)c2cc3c(N)c(C(=O)Nc4ccc(Br)cc4)sc3nc2C)cc1	70.6%	78.2%	63.6%	79.1%	71%	58.2%	94.7%	72%
Clc1ccc2c(c1)c(-c1ccccc1)nc1nncn12	98.2%	99.8%	113%	116%	99%	106%	113%	103%
O=C1CCCN1c1cccc2cccnc12	97.5%	109%	100%	101%	93.3%	102%	86.7%	102%
CS(=O)(=O)OCCN(CCOS(C)(=O)=O)c1ccc(/C=N/Nc2ccc([N+](=O)[O-])cc2[N+](=O)[O-])cc1	76%	99.3%	94.1%	73.4%	66.5%	83.9%	80.2%	99.6%
O=c1[nH]nc(-c2ccc(Cl)cc2)cc1Cc1cccc([N+](=O)[O-])c1	85.2%	133%	112%	101%	84.8%	100%	130%	93.3%
CC(=O)c1cccc(NS(=O)(=O)c2cccc(C(=O)Nc3ccc(Br)cc3)c2)c1	26.7% [25 µM]	46.9% [25 µM]	37.6% [25 µM]	67.4% [25 µM]	49% [25 µM]	39.9% [25 µM]	79.7% [25 µM]	56% [25 µM]
C#CCn1cc(C=C2C(=O)NC(=S)NC2=O)c2cc(Cl)ccc21	76.6%	24.6%	15%	-27.5% (active)	10.6%	2.51% (active)	-4.98% (active)	14.4%
